# According to the supplement of paper PMC11417369:
# ± gives the standard deviation of the averaged measurements. In all, about 25,000 sequences were measured (“ln(normalized median fluorescence intensity)”: median about 8.9, highest 2% from about 10 on). This is one part of a sample in which the highest values are shown more often than they occur.
# System: PfAP2-LT AP2 domain (GST-tagged)
# Assay: gcPBM binding intensity (ln(normalized median fluorescence intensity)); higher = stronger DNA binding
# In short: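 After 1 h on an Agilent 4 × 180k array of primer-extended double-stranded 36-bp intergenic genomic probes and negative controls, bound GST-tagged P. falciparum DNA-binding domains were detected with Alexa488 anti-GST antibody and scanned at 488 nm. The domains had been expressed in E. coli, and binding took place in 1× PBS with 1% milk, 0.2 mg/ml BSA, 0.5% salmon testes DNA and 0.03% Triton X-100. Binding intensity is the highest Masliner-normalised natural-log median intensity across replicate spots of either probe orientation.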
row,Sequence,gcPBM binding intensity (ln)
1,AAGTAAAATAAGTATACACACATAAATATGTAAATA [CACACA_site6467],9.29 ± 0.4
2,CACATACAGATATATACACACAAATATAAATACACA [CACACA_site6512],9.52 ± 0.4
3,CGCATACACCAACACACACACACATATATATATATA [CACACA_site635],9.96 ± 0.48
4,CATACACCCCAACACACACACACACCCATATATAAT [CACACA_site8097],10.3 ± 0.37
5,TTCTTTTTTCTTTATGGTACGTGTAATATATATCAA [XGTACX_site7960],8.82 ± 0.45
6,AAAACAAAAGAATTCACACATATATATATATATATA [CACACA_site4777],10.1 ± 0.16
7,AAAAAAAACGAACACACACACAAATATGTAAAAATA [CACACA_site6673],9.87 ± 0.28
8,TATACTTTATATATTTTGTATATATATTTTTTTTAT [TGCATGCA_negctrl_site530],8.8 ± 0.48
9,TTTTCAATTAATAATACACACATGTATATATCATTA [CACACA_site7539],8.81 ± 0.43
10,AATTAAATTACTTATACACACATAAAATGGGTGTAT [CACACA_site4703],8.97 ± 0.37
11,GGCATACACGAACACACACACACACGCACATATATA [CACACA_site6426],10.5 ± 0.36
12,TTTGCTTCGATATATTCACACATTTTTTTTCTTATT [CACACA_site4499],8.91 ± 0.46
13,TAATTTTTCCAACTTTGTACAGATATATTAATAAAA [XGTACX_site7856],8.13 ± 0.35
14,AAAATACATAGACACACACACACACGGATATAAATA [CACACA_site7643],10.2 ± 0.2
15,GGAATAATATAAAACACACACATAAATATAAATATA [CACACA_site3376],9.45 ± 0.35
16,TGGGAATAAAAACACACACACACACCGATATATATA [CACACA_site5875],10.1 ± 0.41
17,AATAAAATAATAGGCACACATATATATATATATTAT [CACACA_site273],9.2 ± 0.37
18,GTACATATATACATTACACACGGTTTGATTTAAAAA [CACACA_site3379],8.98 ± 0.41
19,ATTTCAAATTAATTTACACACTTCATACTAAAAGAC [CACACA_site3176],8.71 ± 0.4
20,TATTTTTATTTTACATTATTTGTTTATAATTCTTAA [CACACA_negctrl_site1358],8.53 ± 0.57
21,GTAGACTGAAACCACACACACATATATAAATATATT [CACACA_site6433],9.68 ± 0.38

row,Sequence,gcPBM binding intensity (ln)
1,TTATATGTATGAACAAGTACATGCTATAATTATAAA [XGTACX_site1399],8.57 ± 0.46
2,TGAACACAGACAAATACACACAAAAAAAATAAATAA [CACACA_site4298],9.28 ± 0.57
3,GCATACATCAAGCACACACACACACGCACACGCACA [CACACA_site6311],10.2 ± 0.19
4,GTTATAGAAGCATTCACACACACACCCACATACACA [CACACA_site1465],10.1 ± 0.11
5,AACAAAAATGAAAAAACACACATAACATATATAAAT [CACACA_site740],9.27 ± 0.41
6,TTCATTTTTTAAGCATCACACACGAAAGAACAAAGT [CACACA_site1122],8.98 ± 0.33
7,ACCCATAAAAAGGATACACACACACCCACCCATATA [CACACA_site8205],10.3 ± 0.29
8,ACCTATTTCAAACACACACACACACTAACAAACATA [CACACA_site8233],10 ± 0.13
9,TATATATACATATACACACACACACCCATATATATA [CACACA_site2246],10 ± 0.11
10,CAACATATATTAATATGTACATATATATAGATATAT [XGTACX_site4107],8.81 ± 0.44
11,ATACATCAAGGACACACACACACACCCACACCCACA [CACACA_site8013],10.4 ± 0.27
12,GATATGTACTAATACACACACATATATATATATATA [CACACA_site1022],10.2 ± 0.23
13,ACATATAAATTATATACACACAATAATATATATATA [CACACA_site1384],9.01 ± 0.39
14,ATATATATATATATATGTACATATATTCGATTATTA [XGTACX_site557],9.695 ± 0.035
15,TAAAATTATTAATGAGTGCATTATAAAATCTATATA [GTGCAC_site9493],8.38 ± 0.46
16,ATATTTGCCCAAGATAGTACATATATATATATATAT [XGTACX_site7756],9.74 ± 0.2
17,TATACACACAGACATGCATGCACATATATATATACA [TGCATGCA_site30],9.54 ± 0.42
18,AAATTTGGCAGACACACACACACACGCACACGCACA [CACACA_site6423],10.4 ± 0.33
19,ACATATAATAAAAAATGTACACACATAAGAAAATTT [XGTACX_site6153],9.16 ± 0.38
20,TATACAGATAAATACACACACATATATATATATATA [CACACA_site4178],10.2 ± 0.33
21,AACAACTATTAATTTACACACATGTATTTATTTTAC [CACACA_site5683],9.3 ± 0.4

row,Sequence,gcPBM binding intensity (ln)
1,AAAATTCATATATACACACACGCACATATATATATA [CACACA_site90],9.71 ± 0.21
2,TAAATACTAATATGTACACACATATAGATATAGATT [CACACA_site7247],8.96 ± 0.38
3,AATGAACAGACGAGCACACACACACCCATATATATA [CACACA_site1018],10.1 ± 0.16
4,TTATATTATATATATATTATATATATGTATGCATAA [TGCATGCA_negctrl_site481],8.72 ± 0.2
5,ATATTTATGGAATATACACACATGTATAATTACATA [CACACA_site7045],8.83 ± 0.4
6,TGTACACCCAGAAATGCACACACATATATATATATA [CACACA_site8716],9.94 ± 0.29
7,CAAACATTTTAATGTACACACACCCACAGACAAACA [CACACA_site5522],9.57 ± 0.13
8,TACATACATACATACACACACACATATAAATACATA [CACACA_site4626],10.1 ± 0.4
9,CATATAAATAGACACACACACACATATAAATAAATA [CACACA_site7156],10.1 ± 0.4
10,AAAAAAAAAAGAATAGCACACACACCGATATAAATA [CACACA_site8111],9.71 ± 0.37
11,AACACACACATATATATATATATATATATATATATA [GTGCAC_negctrl_site573],10.5 ± 0.13
12,TAAATACAGACATACACACATACACCCACATATATA [CACACA_site547],9.76 ± 0.38
13,TAAATAAGGAAGGAAACACACATTAAAAAATAAATA [CACACA_site618],8.84 ± 0.59
14,AAAATACCCGGACACACACACATATATATATATATT [CACACA_site6137],9.88 ± 0.49
15,TATATATATATATACACACACACACCCATATATATA [CACACA_site2538],10.2 ± 0.3
16,TGCACAAAATTATGCACACACCTAAAATTAATTTTT [CACACA_site5596],9.06 ± 0.34
17,ATCAAGCACGGACACACACACACACCCAGACCCCCA [CACACA_site4360],10.19 ± 0.099
18,ACACACAATACAAAAGTGCATATAATAATTAATCAT,9.34 ± 0.46
19,AGATATAAGAAAAGCACACACACACTAGAAAAAAAA [CACACA_site5559],9.92 ± 0.33
20,AAAAAAAAAAAAAAAACACACATTTGAAGAAAAAAA [CACACA_site7389],8.58 ± 0.51
